# In PubChem BioAssay AID1159580 (chemical genetic matrix, 2015):
# Screen size: about 5,500 compounds; about 2,000 (36%) were called active. Inconclusive results (about 18%) are left out. The list shows a part of the results. Unmarked numbers belong to inactive results. No stated cut-off is given here; in the data, active means normalized growth mostly below about 0.91 (no sharp cut-off); inconclusive means no clear call, values can overlap the other calls; inactive means mostly above about 0.92.
# Experiment: chemical genetic growth profiling, strain panel (AID 1159580);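 further: tested at 20 µM; growth read once vehicle control cultures reached saturation at 30 °C; 1 = growth at the plate median or of vehicle wells; lower values mean less growth of the strain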
# Conditions: S. cerevisiae deletion strains, growth OD
compound,measurement,setting,value
CC(=O)Oc1c2c(c(CC=C(C)C)c3c1C(=O)C1=C[C@@H]4CC5C(C)(C)OC(C/C=C(\C)C(=O)O)(C4=O)[C@@]15O3)OC(C)(CCC=C(C)C)C=C2 (stereo partly specified),normalized growth,"locus YAL021C, strain ccr4, active compounds read low",0.99
same,normalized growth,"locus YAL026C, strain drs2, active compounds read low",0.986
same,normalized growth,"locus YAL030W, strain snc1, active compounds read low",0.977
same,normalized growth,"locus YBL061C, strain skt5, active compounds read low",0.984
same,normalized growth,"locus YBR009C, strain hhf1, active compounds read low",0.948
same,normalized growth,"locus YBR023C, strain chs3, active compounds read low",0.962
same,normalized growth,"locus YBR171W, strain sec66, active compounds read low",0.989
same,normalized growth,"locus YBR231C, strain swc5, active compounds read low",0.953
same,normalized growth,"locus YBR279W, strain paf1, active compounds read low",0.975
same,normalized growth,"locus YCL011C, strain gbp2, active compounds read low",0.98
same,normalized growth,"locus YCL016C, strain dcc1, active compounds read low",0.97
same,normalized growth,"locus YCL069W, strain vba3, active compounds read low",0.991
same,normalized growth,"locus YCR088W, strain abp1, active compounds read low",0.972
same,normalized growth,"locus YDL005C, strain med2, active compounds read low",0.977
same,normalized growth,"locus YDL040C, strain nat1, active compounds read low",0.978
same,normalized growth,"locus YDR001C, strain nth1, active compounds read low",0.988
same,normalized growth,"locus YDR069C, strain doa4, active compounds read low",0.933
same,normalized growth,"locus YDR137W, strain rgp1, active compounds read low",0.551 (active)
same,normalized growth,"locus YDR159W, strain sac3, active compounds read low",0.975
same,normalized growth,"locus YDR195W, strain ref2",1.11
same,normalized growth,"locus YDR297W, strain sur2, active compounds read low",0.969
same,normalized growth,"locus YDR334W, strain swr1, active compounds read low",0.976
same,normalized growth,"locus YDR335W, strain msn5, active compounds read low",0.994
same,normalized growth,"locus YDR392W, strain spt3, active compounds read low",0.695 (active)
same,normalized growth,"locus YEL003W, strain gim4, active compounds read low",0.978
same,normalized growth,"locus YEL037C, strain rad23, active compounds read low",0.99
same,normalized growth,"locus YEL061C, strain CIN8 (second series), active compounds read low",1
same,normalized growth,"locus YER015W, strain faa2, active compounds read low",0.989
same,normalized growth,"locus YER016W, strain bim1, active compounds read low",0.971
same,normalized growth,"locus YER111C, strain swi4, active compounds read low",0.99
same,normalized growth,"locus YER155C, strain BEM2 (second series), active compounds read low",0.96
same,normalized growth,"locus YFR010W, strain ubp6, active compounds read low",0.938
same,normalized growth,"locus YGL167C, strain pmr1, active compounds read low",0.982
same,normalized growth,"locus YGL173C, strain kem1, active compounds read low",0.97
same,normalized growth,"locus YGL227W, strain vid30, active compounds read low",1
same,normalized growth,"locus YGL240W, strain doc1, active compounds read low",0.983
same,normalized growth,"locus YGL253W, strain hxk2, active compounds read low",0.989
same,normalized growth,"locus YHR013C, strain ard1, active compounds read low",0.894
same,normalized growth,"locus YHR027C, strain rpn1, active compounds read low",0.984
same,normalized growth,"locus YHR142W, strain chs7, active compounds read low",0.939
same,normalized growth,"locus YJL092W, strain hpr5, active compounds read low",0.975
same,normalized growth,"locus YJL095W, strain BCK1 (second series), active compounds read low",0.944
same,normalized growth,"locus YJL115W, strain asf1, active compounds read low",1.01
same,normalized growth,"locus YJL129C, strain trk1, active compounds read low",0.76 (active)
same,normalized growth,"locus YJL154C, strain vps35, active compounds read low",0.996
same,normalized growth,"locus YJL164C, strain tpk1, active compounds read low",0.951
same,normalized growth,"locus YJL166W, strain qcr8, active compounds read low",0.984
same,normalized growth,"locus YJL187C, strain SWE1, active compounds read low",0.974
same,normalized growth,"locus YKL160W, strain elf1, active compounds read low",0.962
same,normalized growth,"locus YKR026C, strain gcn3, active compounds read low",0.983
same,normalized growth,"locus YKR091W, strain srl3, active compounds read low",0.978
same,normalized growth,"locus YLL001W, strain dnm1, active compounds read low",0.979
same,normalized growth,"locus YLL026W, active compounds read low",1
same,normalized growth,"locus YLL041C, strain sdh2, active compounds read low",0.994
same,normalized growth,"locus YLR027C, strain aat2, active compounds read low",0.977
same,normalized growth,"locus YLR221C, strain rsa3, active compounds read low",0.969
same,normalized growth,"locus YLR258W, strain gsy2, active compounds read low",0.979
same,normalized growth,"locus YLR262C, strain YPT6 (second series), active compounds read low",0.543 (active)
same,normalized growth,"locus YLR320W, strain mms22, active compounds read low",0.806 (active)
same,normalized growth,"locus YLR342W, strain FKS1, active compounds read low",0.963
same,normalized growth,"locus YLR357W, strain rsc2, active compounds read low",1.05
same,normalized growth,"locus YLR370C, strain arc18, active compounds read low",0.946
same,normalized growth,"locus YLR384C, strain iki3, active compounds read low",0.981
same,normalized growth,"locus YML120C, strain ndi1, active compounds read low",0.996
same,normalized growth,"locus YMR058W, strain fet3, active compounds read low",0.982
same,normalized growth,"locus YMR125W, strain sto1, active compounds read low",0.993
same,normalized growth,"locus YMR129W, active compounds read low",0.975
same,normalized growth,"locus YMR205C, strain PFK2, active compounds read low",0.812 (active)
same,normalized growth,"locus YMR231W, strain pep5, active compounds read low",0.987
same,normalized growth,"locus YNL071W, strain lat1, active compounds read low",0.797 (active)
same,normalized growth,"locus YNL209W, strain ssb2, active compounds read low",0.977
same,normalized growth,"locus YNL248C, strain rpa49, active compounds read low",0.983
same,normalized growth,"locus YNL322C, strain KRE1 (second series), active compounds read low",1.01
same,normalized growth,"locus YNR049C, strain mso1, active compounds read low",0.984
same,normalized growth,"locus YOR001W, strain rrp6, active compounds read low",0.988
same,normalized growth,"locus YOR070C, strain gyp1, active compounds read low",0.971
same,normalized growth,"locus YOR080W, strain dia2, active compounds read low",0.994
same,normalized growth,"locus YOR083W, strain WHI5, active compounds read low",0.953
same,normalized growth,"locus YOR106W, strain vam3, active compounds read low",0.931
same,normalized growth,"locus YOR265W, strain rbl2, active compounds read low",0.962
same,normalized growth,"locus YOR270C, strain vph1, active compounds read low",0.653 (active)
same,normalized growth,"locus YOR290C, strain snf2, active compounds read low",0.96
same,normalized growth,"locus YPL051W, strain arl3, active compounds read low",0.931
same,normalized growth,"locus YPL078C, strain atp4, active compounds read low",0.967
same,normalized growth,"locus YPL106C, strain sse1, active compounds read low",1.02
same,normalized growth,"locus YPL240C, strain hsp82, active compounds read low",0.978
